Bioassay records: PubChem BioAssay, several laboratories
A selection: hits, their analogues and other compounds. The true share with any hit is near 1.8%.
EP2 modulator: EP2 receptor (human) modulation; EP2-expressing cells, cAMP HTRF FRET, PGE2 co-stimulation; actives 0.83% (n = 260,000); induction, % at 25 µM; P43116; AID 940;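 active = compounds whose cAMP rise, as percent of the full-agonist control response, exceeds 60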;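 also: rat C6 glioma line stably carrying human EP2 under a CMV promoter; the protocol text gives 20 µM as final concentration; 100% = response of wells given 1 µM PGE2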
Target sequence (P43116 whole entry, looked up): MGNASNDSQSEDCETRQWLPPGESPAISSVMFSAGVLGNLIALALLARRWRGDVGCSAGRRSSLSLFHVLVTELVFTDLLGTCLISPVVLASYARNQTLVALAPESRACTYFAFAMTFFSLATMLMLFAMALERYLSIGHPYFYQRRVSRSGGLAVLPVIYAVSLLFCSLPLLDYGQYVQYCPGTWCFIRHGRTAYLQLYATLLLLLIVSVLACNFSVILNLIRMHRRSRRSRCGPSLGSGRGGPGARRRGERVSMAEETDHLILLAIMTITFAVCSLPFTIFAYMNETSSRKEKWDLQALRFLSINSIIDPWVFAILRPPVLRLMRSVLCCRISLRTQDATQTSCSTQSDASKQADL
PGE2 EP2 inh: blocks the human prostaglandin E2 receptor EP2; P43116; C6 glioma cells expressing human EP2, cAMP TR-FRET; cells stimulated with saturating PGE2; inhibition, % at 25 µM; actives 0.52% (n = 260,000); AID 1422;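 active = percent inhibition above 40 after rounding to a whole number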;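 also: rat C6 glioma host cells with rolipram phosphodiesterase inhibitor present; the protocol text gives 20 µM as final concentration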
eIF4E 4G PPI: inhibitors of eIF4E and eIF4G interaction in translation initiation. TR-FRET eIF4E-eIF4GI(517-606) binding, 2 h. actives 0.37% (n = 220,000). AID 782. P63073+Q04637. inhibition, % at 21.7 µM;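 active = inhibition above about 30%, limit read from the data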;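 also: 0% = full FRET control wells and 100% = background wells lacking eIF4GI fragment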
PERK inhibitor: inhibitors of human PERK kinase | inhibition, % at 5.6 µM | Q9NZJ5 | CHO PERK-DD fusion, SEAP luminescence translation reporter | actives 0.17% (n = 220,000);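 active = inhibition above the mean inhibition of all tested compounds plus 3 SD, set separately per screening campaign, cut at about 2.9% in these data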;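 also: PERK kinase domain activated by AP20187 dimerizer at 100 nM; 0% = DMSO with dimerizer and 100% = rapamycin at 8.4 µM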
The depositor's hits bear a star; / = not tested or not shown; ! = not confirmed by another sample; [ ] = another dose, or the depositor's remark.

SMILES	EP2 modulator	PGE2 EP2 inh	eIF4E 4G PPI	PERK inhibitor
COc1ccc(C2(C(=O)N[C@@H](C)Cn3nnc4ccccc43)CC2)cc1	8.9	5.5	/	/
Cn1c(=O)c2c(nc(SCCCC#N)n2Cc2c(F)cccc2Cl)n(C)c1=O	17.9	6.9	6.3	-0.3
O=C(CCc1ccccc1)NCC(=O)N/N=C/c1ccc(O)cc1O	-46.2	8.7	-8.0	3.4*
Cc1nc2scc(-c3cccs3)c2c(=O)n1-n1cccc1	34.2	14.2	-0.9	-0.5
CCc1[nH]nc2c1C(c1ccc(Br)s1)C(C#N)=C(N)O2 (centres undefined)	-17.0	44.3*	9.1	0.4
CCc1nc2ccc(NC(=O)c3sc4ncn(C)c(=O)c4c3C)cc2[nH]1	-59.2	7.0	/	/
O=C(CN1CCOCC1)Nc1ncc(Br)cc1Br	19.7	7.1	-3.0	3.2*
N=C(N)SCc1ccc(Cl)cc1Cl (tested in a mixture with another compound)	-31.9	52.6*	/	/
Cn1cc(Br)c(C(=O)Nc2sc3c(c2C(N)=O)CCC3)n1	-26.2	39.9*	3.9	-0.6
O=C(C1CCCCC1)N1CCN(Cc2nc3ccccc3c(=O)[nH]2)CC1	17.1	11.5	/	/
C(=N\Nc1nc(-c2ccccc2)cs1)/c1ccncc1	-64.4	26.5	2.1	-0.8
COc1cc(CC(=O)Nc2ccc3c(c2)CCC3)cc(OC)c1OC	1.1	4.8	59.6*[fluorescence artefact?]	-0.5
Cn1c(SCC(N)=O)nc2c1c(=O)n(Cc1ccccc1Cl)c(=O)n2C	1.0	9.8	/	/
O=c1cnn([C@@H]2O[C@H](CO)[C@@H](O)[C@H]2O)c(=O)[nH]1	19.5	7.2	94.0*	1.4
COC(=O)Sc1nnc(-c2ccc(Br)cc2)o1	33.9	45.2*	70.5*	0.2
NC(=O)C(CCNS(=O)(=O)c1ccc(Cl)cc1)Sc1ncccn1 (centres undefined)	-4.2	6.1	/	/
O=[N+]([O-])c1cccc(-c2csc(N/N=C/c3cccc(O)c3)n2)c1	-59.9	99.4*	1.8	-0.5
COc1ccc(NC(=O)c2cc3c(-c4ccc(OC)c(OC)c4)nn(C)c3s2)cc1OC	-27.2	43.1*	6.2	-2.1
C=C(C)Cn1c(SCc2ccc(Cl)cc2)nc2c1c(=O)[nH]c(=O)n2C	70.8*	11.9	/	/
Nc1ccc(O)c2c1C(=O)c1ccccc1C2=O	-64.5	18.8	30.7*[fluorescence artefact?]	1.5
CCCC(NC(=O)c1ccnn1C(C)C)c1cccs1 (centres undefined)	34.8	3.6	/	/
c1ccc(SCc2nc(-c3ccncc3)n[nH]2)nc1	7.8	3.8	2.8	1.0
CC(C)[C@@H]1OC(=O)C=CC=CC=CC=CC=CC[C@@H](O)[C@H](C)[C@@H](O)C[C@H](O)C[C@H](O)C[C@H](O)C[C@H](O)C[C@H](O)C[C@H](O)C=C[C@@H]1C	-6.4	48.6*	/	/
CC(=O)N1Cc2ccccc2C(C)CC12CCCC2 (centres undefined)	23.8	14.1	0.6	0.0
C[C@@H]1OC(O[C@H]2[C@H](OC(=O)[C@]34CCC(C)(C)CC3C3=CCC5[C@@]6(C)CC[C@H](OC7O[C@@H](C)[C@H](O[C@@H]8OC[C@@H](O)[C@H](O)[C@H]8O)[C@@H](O)[C@H]7O)C(C)(C)C6CC[C@@]5(C)[C@]3(C)CC4O)OC[C@H](O)[C@H]2O)[C@H](O)[C@H](O)[C@H]1O[C@@H]1O[C@H](CO)[C@@H](O)[C@H](O)[C@H]1O (some centres undefined)	-25.4	107.7*	/	/
SMILES	EP2 modulator	PGE2 EP2 inh	eIF4E 4G PPI	PERK inhibitor
C[C@@]12CC[C@@H]3[C@H](CCC4=CC(=O)CC[C@]43C)[C@H]1CC[C@H]2C(=O)COS(=O)(=O)c1ccc(Br)cc1	17.4	43.8*	/	/
CC(C)Cc1nc2sc3c(=O)n(N)cnc3c2c2c1COC(C)(C)C2	30.7	6.1	-6.1	1.0
CCOC(=O)C(Cc1cc(C(C)=O)ccc1OCC)C(=O)OCC	15.4	12.7	-0.4	-0.1
CCn1c(=O)c(C)nn2c3ccccc3nc12	12.0	15.2	-12.7	1.3
COc1ccc(S(=O)(=O)N2CCCC(C(=O)NCc3ccc(C)cc3)C2)cc1 (centres undefined)	-20.2	5.8	/	/
CCCNC(=S)N(Cc1cc2c(C)cc(C)cc2[nH]c1=O)C1CCCCC1	60.7*	5.5	/	/
C=CCNc1nc(NCc2ccco2)nc(OCC)n1	35.1	8.8	-8.7	0.7
COc1ccc(S(=O)(=O)N2CCC(C(=O)NCc3ccccc3)CC2)cc1	-50.0	17.6	/	/
COc1cc(/C=N/NC(=O)C2c3ccccc3Oc3ccccc32)ccc1O	-3.1	13.9	40.8*	0.9
Cc1nn2c3ccccc3nc2n(Cc2ccccc2)c1=O	/	/	/	3.1*
CC(=O)Oc1ccc(N(c2ccccc2)S(=O)(=O)c2ccc(C)cc2)cc1	60.5*	8.7	4.0	2.4
CC(C)(C)c1cc(NCc2ccccn2)n2ncc(-c3ccc(Cl)cc3)c2n1	19.9	6.4	4.5	0.9
Cc1cccc2cc(CN(CCO)C(=O)NCc3ccccc3)c(=O)[nH]c12	-6.9	5.6	/	/
